# Reference: publication PMC5540273 (PLoS ONE, 2017)
# Test system: WNK3
# Conditions: concentration: 1 μM, replicates: in singlicate; n = 1
# 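Further: KINOMEscan kinase panel screen.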
row,Compound,%Inh [%]
1,Nc1ncnc2[nH]c(-c3ccccc3)nc12 [AH5015],13
2,Cc1cc(-c2ccc3c(c2)CC[C@@H](N[C@@H](C)c2ccccc2)C3)cnc1N.Cl [GW412617],7
3,Cc1ccc(-c2cc(-c3c[nH]nc3-c3ccccn3)ccn2)cc1 [GW684088],53
4,O=C(Nc1n[nH]c2cc(-c3cccc(F)c3F)ccc12)C1CC1 [SB-733894],0
5,O=C(Nc1ccc2c(c1)OCO2)NC1CCN(c2ccnc(Nc3ccc(F)cc3)n2)C1 (stereo not shown) [GSK1379724],31
6,O=c1cc(N2CCOCC2)nc2n(Cc3cccc(Cl)c3Cl)ccn12 [GSK2286295],0
7,COc1cccc(NC(=O)NC2CCN(c3ccnc(Nc4ccc(F)cc4)n3)C2)c1 (stereo not shown) [GSK1379721],33
8,CN(C)CCN(C)C(=O)c1cc(-c2ccncc2)c(-c2ccc(Cl)c(O)c2)o1.Cl.Cl [SB-710397],38
9,CC(C)(C)c1ccc(C(=O)Nc2cn3cc(Cl)ccc3n2)cc1,0
10,COc1cc2nccc(Nc3ccc(NC(=O)c4ccc(C)cc4)c(O)c3)c2cc1OC.Cl [GW440132],14
11,O=C1NC(=O)C(N2CCc3ccccc32)=C1c1ccccc1Cl [SB-373598],22
12,COc1cc2ncn(-c3cc(OCC4CCCO4)c(C(N)=O)s3)c2cc1OC (stereo not shown) [GSK204607],12
13,COc1cc(Nc2nccc(N3CCC(NC(=O)Nc4cc(C)ccc4C)C3)n2)cc(OC)c1OC (stereo not shown) [GSK1379762],8
14,Cl.NC(=O)c1cccc(Nc2nccc(Nc3ccc(Oc4cccc(Cl)c4)c(Cl)c3)n2)c1 [GW659008],15
15,COc1ccccc1CNC(=O)c1cc(C(=O)c2ccccc2C)c[nH]1 [GSK364507],25
16,COc1cc2ncnc(Nc3ccc4nc(-c5ccccc5)[nH]c4c3)c2cc1OC.Cl [GW282450],6
17,NC(=O)c1nnc2ccccc2c1N,0

row,Compound,%Inh [%]
1,CN1C(=O)C(Nc2ccc(Cl)c(C(=O)O)c2)=C(c2ccc(Cl)cc2)C1=O [SB-404290],5
2,Cc1cccc(-c2cc(Nc3ccncc3)c3ccccc3n2)n1 [GSK223675],1
3,Cc1ccc(NC(=O)Nc2cc(C(C)(C)C)nn2-c2ccccc2)cc1 [GSK1014915],13
4,Cn1ccc2ncnc(Oc3ccc(Nc4nc5ccccc5[nH]4)cc3)c21,0
5,CCn1c(-c2cccnc2O)nc2cnccc21 [SB-736715],0
6,COc1ccc(C2=C(Nc3cccc(C(=O)O)c3)C(=O)NC2=O)cc1 [SB-390765],23
7,Fc1cc(Cl)ccc1Nc1ccnc2cc(I)ccc12 [GW551191],29
8,CS(=O)(=O)c1ccc(-c2c(-c3ncn[nH]3)sc(N3CCOCC3)c2C#N)cc1,0
9,Cn1ccc2ncnc(Oc3ccc(NC(=O)Nc4ccccc4)cc3)c21,0
10,Cc1cccc(-c2nc(Nc3ccc4[nH]ncc4c3)c3ccccc3n2)n1 [GW857175],40
11,CC1=C(C(=O)Nc2cc3cn[nH]c3cc2F)C(c2ccc(C(F)(F)F)cc2)CC(=O)N1 (stereo not shown) [GSK429286],3
12,Cc1cccc(-c2nc(C)cc(Nc3ccncc3)n2)n1 [GSK257997],6
13,Fc1cccc(COc2nnc(-c3ccc4c(c3)CCO4)o2)c1,0
14,COc1ccc(CNC(=O)NC2CCN(c3ccnc(Nc4cc(OC)c(OC)c(OC)c4)n3)C2)cc1 (stereo not shown) [GSK1379748],30
15,O=C(Nc1n[nH]c2nc(-c3nccs3)c(Br)cc12)C1CCCC1 [SB-742609],19
16,Cc1csc(-c2nc(Nc3ccncc3)c3ccccc3n2)n1 [GW869640],33
17,O=C(Nc1n[nH]c2nc(-c3nccs3)c(Br)cc12)C1CC1 [SB-742251],35
